Compounds with a hit are over-represented: about 19% of the library has one in this group of screens.
ELG1 DNA repair – qHTS screen for small molecules that inhibit ELG1-dependent DNA repair in human embryonic kidney (HEK293T) cells expressing luciferase-tagged ELG1 | hit rate 2.3% among 330,000 | HEK293T ELG1-luciferase reporter, luminescence, 16 h; DNA damage induced by 5-fluorouridine | Potency, µM (doses to about 46.1 µM), without a hit: at the top dose activity change, negative = inhibition, usual class: inhibitors; also: potency is read from the fitted curve at half-maximal effect; nearly all actives have a fitted effect of over 55% in size
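DMSO vehicle served as the neutral condition. Each well held 2,000 cells given 5-fluorouridine plus compound; after 16 hr at 37 °C/5% CO2, ONE-Glo was added and luciferase measured 30 min later.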
IL1B secr inh – qHTS for Inhibitors of Inflammasome Signaling: IL-1-beta AlphaLISA Primary Screen; THP-1 LPS/ATP IL-1B secretion, AlphaLISA, 16 h; active compounds read low; hit rate 4.7% among 360,000; activity change, % at 57.5 µM; AID 743279, 2014; in the data active = activity change below about -50%; inconclusive = mostly about -30% to -49%
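Secreted IL-1B measured by AlphaLISA bead assay after 16 h compound exposure of THP-1 cells; compounds (final up to 57.5 uM) added 1 h before LPS (250 ng/mL) and ATP (1.25 mM) stimulation; lower signal means less secretion.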
DT40 TDP1 CPT – qHTS for Inhibitors of human tyrosyl-DNA phosphodiesterase 1 (TDP1): qHTS in cells in presence of CPT | chicken DT40 Tdp1-/-;hTDP1 cells + 20 nM CPT, ATP luminescence, 48 h | Potency, µM (titrated, usually from 46.2 µM), without a hit: top-dose activity change, negative = growth inhibition, usual class: inhibitors | hit rate 12% among 420,000; also: potency is read from the fitted curve at half-maximal effect; nearly all actives have a fitted effect of over 55% in size
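Cell growth measured by CellTiter-Glo luminescence after a minimum 48 h, 37 C compound exposure with 20 nM CPT in Tdp1-knockout DT40 cells stably expressing hTDP1, seeded 400/well; qHTS titration format.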
TDP1 inh – qHTS Assay for Inhibitors of Tyrosyl-DNA Phosphodiesterase (TDP1) | AID 485290, 2010 | hit rate 0.28% among 350,000 | Tyrosyl-DNA phosphodiesterase 1 (Homo sapiens), Q9NUW8 | recombinant TDP1, AlphaScreen DNA substrate cleavage | Potency, µM (doses to about 130 µM), for inactives: at the highest dose activity change, negative = inhibition, most hits filed as inhibitors; also: potency is read from the fitted curve at half-maximal effect; nearly all actives have a fitted effect of over 40% in size
Target sequence (Q9NUW8 whole entry, looked up): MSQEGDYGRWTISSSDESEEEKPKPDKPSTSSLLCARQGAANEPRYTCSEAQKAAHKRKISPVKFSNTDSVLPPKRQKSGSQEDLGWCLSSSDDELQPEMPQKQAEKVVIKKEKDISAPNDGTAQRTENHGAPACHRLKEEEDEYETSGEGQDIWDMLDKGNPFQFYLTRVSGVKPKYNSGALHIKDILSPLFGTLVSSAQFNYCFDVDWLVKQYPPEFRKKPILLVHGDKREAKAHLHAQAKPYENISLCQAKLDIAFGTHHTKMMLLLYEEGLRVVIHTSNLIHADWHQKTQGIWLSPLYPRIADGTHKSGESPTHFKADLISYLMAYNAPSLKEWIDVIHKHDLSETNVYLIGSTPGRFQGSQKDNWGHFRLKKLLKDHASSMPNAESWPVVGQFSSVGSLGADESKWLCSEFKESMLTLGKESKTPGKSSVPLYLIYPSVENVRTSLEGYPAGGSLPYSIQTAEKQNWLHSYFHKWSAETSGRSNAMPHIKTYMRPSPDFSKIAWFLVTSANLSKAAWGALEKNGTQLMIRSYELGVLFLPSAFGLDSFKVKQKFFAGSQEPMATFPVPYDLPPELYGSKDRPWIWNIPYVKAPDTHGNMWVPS
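Steps: enzyme plus compound, 15 min RT; add biotin/phosphotyrosine-FITC oligonucleotide (15 nM final), react 5 min; add donor/acceptor beads (10 ug/ml final), 10 min; read AlphaScreen. Tdp1 at 1 nM final.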
Giardia killer – Small Molecules that selectively kill Giardia lamblia: qHTS; Giardia lamblia trophozoite viability; activity change, % at 7.66 µM, hits read low; hit rate 0.15% among 340,000; in the data active = activity change below about -80%; inconclusive = between about -30% and that limit;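 also: parasites exposed to compound for two days anaerobically before the ATP read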
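Compounds were tested on trophozoites seeded at 100 cells/well and held 48 hrs at 37 deg C anaerobically. An ATP-based luminescent kit measured the remaining live cells.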
TDP1 cell noCPT – qHTS for Inhibitors of human tyrosyl-DNA phosphodiesterase 1 (TDP1): qHTS in cells in absence of CPT | hit rate 15% among 420,000 | Potency, µM (titrated, usually from 46.2 µM), for inactives: top-dose activity change, negative = growth inhibition, hits mostly inhibitors | DT40 Tdp1-/- hTDP1 cells, no CPT, ATP luminescence, 48 h | AID 686978, 2013; also: potency is read from the fitted curve at half-maximal effect; nearly all actives have a fitted effect of over 55% in size
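Seeded 400 DT40-hTDP1 cells/well (vehicle DMSO, no 20 nM CPT); pinned compounds; ≥48 hr at 37 °C; CellTiter-Glo luminescence as viability measure.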
The depositor's hits bear a star; [ ] = another dose, or the depositor's remark. Unless noted, calls follow the shape of the dose curve; as a rule, active = well fitted curve in the direction sought with a large enough effect; inconclusive = small, poorly fitted or top-dose-only effect, or another doubt; inactive = no such curve, though single readings can be large; an effect the other way counts as inactive or inconclusive. % is scaled to controls: 0 for no effect and ±100 for the full control effect.

`Cc1cc(/C=C/c2ccnc3ccccc23)ccc1N` gave DT40 TDP1 CPT 8.9µM* and TDP1 cell noCPT 20µM*.
`O=C(N/N=C/c1c[nH]c2ccccc12)c1ccc2c(c1)OCCO2` gave ELG1 DNA repair inconclusive, DT40 TDP1 CPT inconclusive, TDP1 inh 4%, Giardia killer -25 and TDP1 cell noCPT 16µM*.
`CCCCC1OC23CCCCC2C(C#N)(C#N)C1(C#N)C(=N)O3` (stereo unspecified) gave ELG1 DNA repair 2%, IL1B secr inh -102*, DT40 TDP1 CPT 6.5µM*, TDP1 inh 3%, Giardia killer -5 and TDP1 cell noCPT 6.5µM*.
Cc1ccc(NC(=O)c2cc(S(=O)(=O)N(C)C3CCCCC3)ccc2F)cc1C was read as DT40 TDP1 CPT 18µM*, TDP1 inh -3% and TDP1 cell noCPT 18µM*.
Screening CCC1CN(C(=O)N2CCC(C(=O)NCCC3=CCCCC3)CC2)c2cc(C)ccc2O1 (stereo unspecified) returned DT40 TDP1 CPT 15µM*, TDP1 inh -5% and TDP1 cell noCPT 15µM*.
For COc1cc(OC)cc(-c2sc3ccc(OC)cc3c2-c2ccc(OCCN3CCCCC3)cc2)c1 the results were ELG1 DNA repair inconclusive, IL1B secr inh -23, DT40 TDP1 CPT inconclusive, TDP1 inh 6%[56.1 µM], Giardia killer -9 and TDP1 cell noCPT inconclusive.
`CCn1c(C)cc(/C=C2/NC(=O)N(c3ccccc3)C2=O)c1C` gave ELG1 DNA repair inconclusive, IL1B secr inh -10, DT40 TDP1 CPT inconclusive, TDP1 inh -1%, Giardia killer -13 and TDP1 cell noCPT inconclusive.
For COc1ccc(C(=O)Nc2nc(-c3ccc(Br)cc3)ns2)cc1 the results were DT40 TDP1 CPT -15%, TDP1 inh 4% and TDP1 cell noCPT inconclusive.
COc1ccc(Cl)cc1NC(=O)CN1CCc2ccccc2C1 was read as ELG1 DNA repair inconclusive, IL1B secr inh -81*, DT40 TDP1 CPT -30%, TDP1 inh -6%, Giardia killer -8 and TDP1 cell noCPT -4%.
For COc1cccc(OCCCn2cc(/C=C3/C(=N)N4C=C(C)SC4=NC3=O)c3ccccc32)c1 the results were ELG1 DNA repair 1%, IL1B secr inh 8, DT40 TDP1 CPT 8.2µM*, TDP1 inh -3%, Giardia killer 1 and TDP1 cell noCPT 6.5µM*.
`CN(C)c1ncc2nc(-c3ccccc3)c(=O)n(Cc3ccc(F)cc3)c2n1` gave DT40 TDP1 CPT 3% and TDP1 cell noCPT 7%.
Screening COc1ccc(NC(=O)N2CC3(CCN(C(=O)c4cccc(F)c4)CC3)C2)cc1 returned DT40 TDP1 CPT 1% and TDP1 cell noCPT -8%.
COc1cc(CN2CCOc3ccc(CN4CCC(O)(c5cccnc5)CC4)cc3C2)cc(OC)c1 was read as DT40 TDP1 CPT 6%[9.04 µM] and TDP1 cell noCPT -12%.
Screening CCC(=O)N1CCN(c2ccc(NC(=O)c3ccc([N+](=O)[O-])o3)cc2Cl)CC1 returned ELG1 DNA repair inconclusive, IL1B secr inh -107*, DT40 TDP1 CPT 0.82µM*, TDP1 inh -1%, Giardia killer -92* and TDP1 cell noCPT 5.2µM*.
For COc1ccccc1-n1cnc2cc(NCc3cccs3)ccc21 the results were ELG1 DNA repair inconclusive, IL1B secr inh -8, DT40 TDP1 CPT 0.73µM*, TDP1 inh 10%, Giardia killer -11 and TDP1 cell noCPT 0.92µM*.
C=CCC[C@@H](Cc1ccc(F)cc1)C(=O)OC[C@@H](Cc1ccccc1)NC(=O)[C@H](CC=C)CC(=O)NCCO was read as ELG1 DNA repair -29%, IL1B secr inh -25, DT40 TDP1 CPT 9.2µM*, TDP1 inh 1%, Giardia killer -18 and TDP1 cell noCPT 13µM*.
CCc1c(-c2ccccc2)nc2ccccc2c1C(=O)NC(C)c1ccccc1 (stereo unspecified) was read as DT40 TDP1 CPT inconclusive, TDP1 inh 5% and TDP1 cell noCPT 23µM*.
Screening O=C(Nc1ccc(Cl)c(S(=O)(=O)N2CCOCC2)c1)C1=NN(c2ccccc2)C(=O)CC1 returned ELG1 DNA repair 29µM*, IL1B secr inh 20, DT40 TDP1 CPT -26%, TDP1 inh 1%, Giardia killer 0 and TDP1 cell noCPT inconclusive.
For CC(=O)/C=C\C1[C@]2(C)CCCC(C)(C)C2CC[C@@]1(C)O (stereo partly specified) the results were DT40 TDP1 CPT 0%, TDP1 inh -3%[56.1 µM] and TDP1 cell noCPT -2%.
Cc1ccccc1CN1CCCN(CC(=O)Nc2c(C)cccc2C)S1(=O)=O was read as DT40 TDP1 CPT inconclusive, TDP1 inh 4% and TDP1 cell noCPT inconclusive.
Cc1sc2nc(CSc3ccc([N+](=O)[O-])c(C(F)(F)F)c3)[nH]c(=O)c2c1C was read as ELG1 DNA repair -1%, IL1B secr inh 15, DT40 TDP1 CPT inconclusive, TDP1 inh 0%, Giardia killer -1 and TDP1 cell noCPT inconclusive.
O=[N+]([O-])c1ccc(Cl)c(/C=N/n2c(-c3ccncc3)n[nH]c2=S)c1 was read as ELG1 DNA repair 17%, IL1B secr inh 39, DT40 TDP1 CPT 18µM*, TDP1 inh -4%, Giardia killer 26 and TDP1 cell noCPT inconclusive.
For Cn1c(CN2CCCCC2)nc2cc(NC(=O)c3ccccc3)ccc21 the results were ELG1 DNA repair inconclusive, IL1B secr inh 0, DT40 TDP1 CPT inconclusive, TDP1 inh 5%, Giardia killer 12 and TDP1 cell noCPT -25%.
`COc1ccc(N2CCN(c3oc(COc4ccccc4)nc3C#N)CC2)cc1` gave ELG1 DNA repair 0%, IL1B secr inh -17, DT40 TDP1 CPT inconclusive, TDP1 inh 5%, Giardia killer 7 and TDP1 cell noCPT inconclusive.
COCCN1C(=O)/C(=C/c2ccc(N3CCCC3)cc2C)SC1=S was read as ELG1 DNA repair 5%, IL1B secr inh 0, DT40 TDP1 CPT inconclusive, TDP1 inh 5%, Giardia killer 12 and TDP1 cell noCPT inconclusive.
For CCOc1ccc(NC(=O)Cn2c(=O)n(CCC(=O)NCCc3ccccc3)c(=O)c3ccccc32)cc1 the results were DT40 TDP1 CPT 8%, TDP1 inh 0% and TDP1 cell noCPT 5%.

Compound activity: PubChem, National Center for Advancing Translational Sciences (NCATS)
